From PubChem BioAssay (NCI)
The panel holds about 83,000 compounds, 20% with a hit somewhere; the sample as a whole holds those more often.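 Testing used 96-well plates and a 48-hour single-concentration exposure. Example: -40 means 40% of the starting cells died.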 Activity calls are given as the source filed them. The calls were made as follows: active = growth percent below 10; inactive = the rest.

Key:
Experiment in all cases: NCI-60 one-dose screen, 48 h (100 = growth as untreated, 0 = no growth, -100 = all killed)
Settings in all cases: 10 µM
HCT-15 colon = system: HCT-15 colon
HT29 colon = system: HT29 colon
SNB-75 CNS = system: SNB-75 CNS
SNB-19 CNS = system: SNB-19 CNS
U251 CNS = system: U251 CNS
PC-3 prostate = system: PC-3 prostate
SK-MEL-5 melanoma = system: SK-MEL-5 melanoma
UACC-62 melanoma = system: UACC-62 melanoma
LOX IMVI melanoma = system: LOX IMVI melanoma
SK-MEL-28 melanoma = system: SK-MEL-28 melanoma

Measured: growth

CN(C)c1ccc(/C=C/c2nc3ccccc3c(=O)n2CC(=O)Nc2ccccc2)cc1
active: LOX IMVI melanoma 1.57%
inactive: HCT-15 colon 52.4% | HT29 colon 63.6% | SNB-75 CNS 62.6% | SNB-19 CNS 62.9% | U251 CNS 16.5% | PC-3 prostate 67.5% | SK-MEL-5 melanoma 62% | UACC-62 melanoma 43.7% | SK-MEL-28 melanoma 35.6%

COc1ccc(/C(C)=N/N=C2C(=O)N(C)c3ccc(Br)cc32)cc1S(N)(=O)=O
active: SNB-75 CNS 6.59%
inactive: HCT-15 colon 75.1% | HT29 colon 101% | SNB-19 CNS 34.7% | U251 CNS 51.7% | PC-3 prostate 73.7% | SK-MEL-5 melanoma 88.2% | UACC-62 melanoma 73.8% | LOX IMVI melanoma 74.6% | SK-MEL-28 melanoma 90.3%

[2H]C([2H])([2H])Oc1ccc2ncc(C#Cc3cncc(C(=O)Nc4ccc(CN5CCN(C)CC5)c(C(F)(F)F)c4)c3)n2n1
active: HCT-15 colon -87.7% | HT29 colon -52.8% | SNB-75 CNS -66.4% | SNB-19 CNS -57.9% | U251 CNS -31.4% | PC-3 prostate -61.6% | SK-MEL-5 melanoma -96.1% | UACC-62 melanoma -77.5% | LOX IMVI melanoma -68.4% | SK-MEL-28 melanoma -83.8%

O=C(NO)c1ccc(Cn2ccc3c(Nc4ccccc4)ncnc32)cc1
active: HCT-15 colon -55.5% | HT29 colon 8.25% | SNB-19 CNS -30.4% | U251 CNS -38.9% | SK-MEL-5 melanoma -67.2% | UACC-62 melanoma -49.3% | LOX IMVI melanoma -91.9% | SK-MEL-28 melanoma 5.83%
inactive: SNB-75 CNS 44.3% | PC-3 prostate 15%

O=c1c2ccccc2nc(COc2ccccc2)n1/N=C/c1ccc(F)cc1
inactive: HCT-15 colon 76.5% | HT29 colon 61.4% | SNB-75 CNS 105% | SNB-19 CNS 87.7% | U251 CNS 101% | PC-3 prostate 76.2% | SK-MEL-5 melanoma 68.5% | UACC-62 melanoma 62.9% | LOX IMVI melanoma 94.9% | SK-MEL-28 melanoma 96%

Cc1nc(Nc2nc(C)c3ccc(OCCN4CCOCC4)cc3n2)[nH]c(=O)c1C
active: HCT-15 colon -48.7% | HT29 colon -56.9% | SNB-19 CNS -2.34% | U251 CNS 8.71% | SK-MEL-5 melanoma -97.1% | UACC-62 melanoma -84.6% | LOX IMVI melanoma -51.7% | SK-MEL-28 melanoma -21.3%
inactive: SNB-75 CNS 25.9% | PC-3 prostate 11.5%

COc1ccc(-c2nc(Nc3ccccc3S(N)(=O)=O)c3ccccc3n2)cc1
active: HT29 colon 8.94% | U251 CNS 3.82% | LOX IMVI melanoma -79.9%
inactive: HCT-15 colon 28.1% | SNB-75 CNS 109% | SNB-19 CNS 57.7% | PC-3 prostate 55.6% | SK-MEL-5 melanoma 61.3% | UACC-62 melanoma 56.5% | SK-MEL-28 melanoma 76.7%

O=c1oc2ccc(-c3ccc(F)cc3F)cc2c(=O)n1-c1ccc(F)c(Cl)c1
active: HCT-15 colon -23.6% | SNB-75 CNS -23.7% | U251 CNS 7.08% | PC-3 prostate 5.69% | SK-MEL-5 melanoma -91.6% | UACC-62 melanoma -60.2% | LOX IMVI melanoma -69.9% | SK-MEL-28 melanoma -21%
inactive: HT29 colon 23.1% | SNB-19 CNS 12.5%

CC(C)(C)Nc1nc2cc(Cl)c(Cl)cc2nc1S(C)(=O)=O
inactive: HT29 colon 47.4% | SNB-75 CNS 45.1% | SNB-19 CNS 102% | U251 CNS 68.7% | PC-3 prostate 54% | UACC-62 melanoma 52.9% | SK-MEL-28 melanoma 62.3%
active: HCT-15 colon -35.8% | SK-MEL-5 melanoma -17.4% | LOX IMVI melanoma -98%

CC1=C2C(=C[C@@](C)(CO)[C@@H]2O)/C(=N\N)[C@](C)(O)C12CC2
inactive: U251 CNS 12%
active: HCT-15 colon -17.1% | HT29 colon -11% | SNB-75 CNS -85.1% | SNB-19 CNS -16% | PC-3 prostate 6.9% | SK-MEL-5 melanoma -61.1% | UACC-62 melanoma -81.7% | LOX IMVI melanoma -64.3% | SK-MEL-28 melanoma -67.2%

Cc1ccc(-c2nc(Nc3ccc(S(N)(=O)=O)cc3)c3ccccc3n2)cc1
active: HCT-15 colon 1.3% | LOX IMVI melanoma -71.5%
inactive: HT29 colon 14.6% | SNB-75 CNS 87.6% | SNB-19 CNS 60.6% | U251 CNS 49.7% | PC-3 prostate 39.5% | SK-MEL-5 melanoma 74.4% | UACC-62 melanoma 78.5% | SK-MEL-28 melanoma 75.8%

O=C(Nc1nc2ccc([N+](=O)[O-])cc2s1)Nc1cc(Cl)ccc1I
active: HCT-15 colon -58.2% | HT29 colon -42.2% | SNB-75 CNS -42% | SNB-19 CNS 4.09% | U251 CNS -23.5% | PC-3 prostate -14.7% | SK-MEL-5 melanoma -94.3% | UACC-62 melanoma -54.1% | LOX IMVI melanoma -82.4% | SK-MEL-28 melanoma -52.7%

CC(=O)Nc1ccc(-c2cn(-c3cccc(C(=O)Nc4ccc(F)c(C(F)(F)F)c4)c3)nn2)cn1
active: HT29 colon 6.65% | U251 CNS -47.8% | LOX IMVI melanoma 8.57%
inactive: HCT-15 colon 20.7% | SNB-75 CNS 119% | SNB-19 CNS 43.8% | PC-3 prostate 43.1% | SK-MEL-5 melanoma 86.1% | UACC-62 melanoma 55.9% | SK-MEL-28 melanoma 60.3%

O=c1c2ccccc2nc(COc2ccccc2)n1/N=C/c1ccc(N2CCOCC2)cc1
inactive: HCT-15 colon 80.8% | HT29 colon 93.8% | SNB-75 CNS 43.9% | U251 CNS 51.5% | PC-3 prostate 75.6% | SK-MEL-5 melanoma 82% | UACC-62 melanoma 69.4% | LOX IMVI melanoma 69.6% | SK-MEL-28 melanoma 83.3%
active: SNB-19 CNS 3.55%

COc1ccc(N2N=C(c3ccc4c(c3)OCCO4)CC2c2cccc(NC(=O)CCCNS(=O)(=O)c3ccc(F)cc3)c2)cc1 (stereo not given)
inactive: HCT-15 colon 67.5% | HT29 colon 84.4% | SNB-75 CNS 42.4% | SNB-19 CNS 69.3% | U251 CNS 75.4% | PC-3 prostate 52% | SK-MEL-5 melanoma 64.2% | UACC-62 melanoma 61.8% | LOX IMVI melanoma 72.5% | SK-MEL-28 melanoma 81.5%

O=C(CNc1nc(-c2ccccc2)cs1)Nc1ccc([N+](=O)[O-])cc1
inactive: SNB-75 CNS 87.6% | SNB-19 CNS 38.3% | PC-3 prostate 33.7%
active: HCT-15 colon -23.5% | HT29 colon -44.9% | U251 CNS 9.22% | SK-MEL-5 melanoma -69.3% | UACC-62 melanoma 9.93% | LOX IMVI melanoma -19.5% | SK-MEL-28 melanoma -6.86%

CC[C@@]1(O)C(=O)OCc2c1cc1n(c2=O)Cc2c-1nc1cc(F)c(C)c3c1c2[C@@H](N)CC3
active: HCT-15 colon 5.44% | HT29 colon -11.1% | SNB-75 CNS -26.1% | SNB-19 CNS 1.87% | U251 CNS -42.1% | SK-MEL-5 melanoma -78.4% | UACC-62 melanoma -78.1% | LOX IMVI melanoma -74.2% | SK-MEL-28 melanoma -15.7%
inactive: PC-3 prostate 22.5%

N#Cc1c(-c2ccc(Cl)cc2)cc(-c2ccccc2)nc1OCc1ccccc1
inactive: HCT-15 colon 36.1% | HT29 colon 65% | SNB-75 CNS 74.7% | SNB-19 CNS 89.8% | U251 CNS 60.2% | PC-3 prostate 40.1% | SK-MEL-5 melanoma 54% | UACC-62 melanoma 62.3% | LOX IMVI melanoma 65.7% | SK-MEL-28 melanoma 86%

CC(=O)NNc1ccc2nnc(-c3ccc(Br)cc3)n2n1
inactive: HCT-15 colon 93.8% | HT29 colon 103% | SNB-75 CNS 121% | SNB-19 CNS 92% | U251 CNS 93.3% | PC-3 prostate 93.6% | SK-MEL-5 melanoma 95.4% | UACC-62 melanoma 87.9% | LOX IMVI melanoma 100% | SK-MEL-28 melanoma 106%

COc1cc2c3c(n(CCCNC(C)C)c(=O)c2cc1OC)-c1nc2c(cc1C3=O)OCO2
active: HCT-15 colon -87.9% | HT29 colon -65.4% | U251 CNS -76.3% | PC-3 prostate -66.1% | LOX IMVI melanoma -97.3%
inactive: SNB-75 CNS 78.6% | SNB-19 CNS 33.2% | SK-MEL-5 melanoma 54.4% | UACC-62 melanoma 22% | SK-MEL-28 melanoma 49.2%

Cc1ccc(-c2ccc(SCC(=O)Nc3ccc(Cl)c(C(F)(F)F)c3)nn2)cc1
active: HT29 colon -19.7% | SNB-75 CNS -23.5%
inactive: HCT-15 colon 14.9% | SNB-19 CNS 23.2% | U251 CNS 16.5% | PC-3 prostate 28.7% | SK-MEL-5 melanoma 18.9% | UACC-62 melanoma 15.5% | LOX IMVI melanoma 33.9% | SK-MEL-28 melanoma 57.6%

CC1(C)[C@@H](NCO)CC[C@]2(C)[C@H]3C(=O)C=C4[C@@H]5C[C@](C)(CO)CC[C@]5(C)CC[C@@]4(C)[C@]3(C)CC[C@@H]12
active: LOX IMVI melanoma -74.8% | SK-MEL-28 melanoma -29.5%
inactive: HCT-15 colon 13.6% | HT29 colon 13.9% | SNB-75 CNS 106% | SNB-19 CNS 70.1% | U251 CNS 18.9% | PC-3 prostate 31.3% | SK-MEL-5 melanoma 61% | UACC-62 melanoma 50.2%

C=CCn1c(SCC(=O)Nc2ccc(C(=O)/C=C/c3ccccc3)cc2)nnc1-c1c[nH]c2ccccc12
inactive: SNB-75 CNS 82.3% | SNB-19 CNS 54.1% | PC-3 prostate 39.4% | SK-MEL-5 melanoma 27.7% | UACC-62 melanoma 47% | SK-MEL-28 melanoma 68.5%
active: HCT-15 colon -57.2% | HT29 colon -31.5% | U251 CNS -52.5% | LOX IMVI melanoma -100%

CCN1CCN(c2ccc(NC(=O)Nc3ccc(-c4cc(C(=O)NC)c5ncccc5n4)cc3)cc2C(F)(F)F)CC1
active: HCT-15 colon -100% | HT29 colon -100% | SNB-75 CNS -95% | SNB-19 CNS -100% | U251 CNS -96.3% | PC-3 prostate -77.9% | SK-MEL-5 melanoma -100% | UACC-62 melanoma -99% | LOX IMVI melanoma -100% | SK-MEL-28 melanoma -100%

O=C(/C=C/Nc1ccccc1)c1ccc2c(c1)Nc1ccccc1S2
inactive: HCT-15 colon 80.4% | HT29 colon 90.4% | SNB-75 CNS 106% | SNB-19 CNS 36.3% | U251 CNS 38% | PC-3 prostate 78.5% | SK-MEL-5 melanoma 96.7% | UACC-62 melanoma 68.9% | LOX IMVI melanoma 79.9% | SK-MEL-28 melanoma 100%

NS(=O)(=O)c1ccc(NC(=O)CSc2ccc(-c3ccccc3)nn2)c(Br)c1
inactive: HCT-15 colon 86.7% | HT29 colon 99.2% | SNB-75 CNS 14.2% | SNB-19 CNS 42.9% | U251 CNS 17.8% | PC-3 prostate 51.9% | SK-MEL-5 melanoma 85.7% | UACC-62 melanoma 59.2% | LOX IMVI melanoma 42.6% | SK-MEL-28 melanoma 94.7%
